Test results published in PubChem BioAssay (EPA / NIEHS).
Active and inactive are the calls of the source. Rule for the calls: active = hit-call score of the fitted dose curve at least 0.9, where 1 is the maximum; inactive = score below 0.9.

Test system: not listed separately
Assay: ATG_Sox_CIS: Attagene CIS-FACTORIAL HepG2 Assay for human SRY-box transcription factor (SOX) (AID 2282960)
Conditions: HepG2 Attagene cis-factorial SOX reporter, mRNA; actives raise or lower the signal
Procedure, shortened: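 After 24 h of chemical treatment, transfected HepG2 reporter cells are lysed for total RNA. Transcript levels come from RT-PCR with labelled primer extension and capillary electrophoresis, analysed bidirectionally versus DMSO.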

SMILES | outcome
CCN(CC)c1ccccc1 | inactive
O=C(O)C(F)(F)C(F)(F)C(=O)O | inactive
CCCCc1ccccc1 | inactive
N#Cc1c(-c2ccc(Cl)cc2)[nH]c(C(F)(F)F)c1Br | inactive
O=[N+]([O-])c1ccccc1 | inactive
c1nc[nH]n1 | inactive
CCC(C)(C)c1ccc(O)cc1 | inactive
c1cc2c3c(cccc3c1)CC2 | inactive
O=C(O)C(Cl)Cl | inactive

Target: Transcription factor Sp1 (Homo sapiens) (UniProt P08047)
Assay: ATG_Sp1_CIS: Attagene CIS-FACTORIAL HepG2 Assay for human Specificity Protein 1 (Sp1) (AID 2282961)
Conditions: HepG2 Sp1 cis-reporter transcription, actives raise or lower the signal
Procedure, shortened: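 Sp1-driven reporter mRNA, read as capillary electrophoresis fluorescence after RT-PCR, in transiently transfected HepG2 cells dosed for 24 h; signal change in either direction relative to DMSO.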

Transcription factor Sp1 (Homo sapiens), sequence (P08047 whole entry, looked up): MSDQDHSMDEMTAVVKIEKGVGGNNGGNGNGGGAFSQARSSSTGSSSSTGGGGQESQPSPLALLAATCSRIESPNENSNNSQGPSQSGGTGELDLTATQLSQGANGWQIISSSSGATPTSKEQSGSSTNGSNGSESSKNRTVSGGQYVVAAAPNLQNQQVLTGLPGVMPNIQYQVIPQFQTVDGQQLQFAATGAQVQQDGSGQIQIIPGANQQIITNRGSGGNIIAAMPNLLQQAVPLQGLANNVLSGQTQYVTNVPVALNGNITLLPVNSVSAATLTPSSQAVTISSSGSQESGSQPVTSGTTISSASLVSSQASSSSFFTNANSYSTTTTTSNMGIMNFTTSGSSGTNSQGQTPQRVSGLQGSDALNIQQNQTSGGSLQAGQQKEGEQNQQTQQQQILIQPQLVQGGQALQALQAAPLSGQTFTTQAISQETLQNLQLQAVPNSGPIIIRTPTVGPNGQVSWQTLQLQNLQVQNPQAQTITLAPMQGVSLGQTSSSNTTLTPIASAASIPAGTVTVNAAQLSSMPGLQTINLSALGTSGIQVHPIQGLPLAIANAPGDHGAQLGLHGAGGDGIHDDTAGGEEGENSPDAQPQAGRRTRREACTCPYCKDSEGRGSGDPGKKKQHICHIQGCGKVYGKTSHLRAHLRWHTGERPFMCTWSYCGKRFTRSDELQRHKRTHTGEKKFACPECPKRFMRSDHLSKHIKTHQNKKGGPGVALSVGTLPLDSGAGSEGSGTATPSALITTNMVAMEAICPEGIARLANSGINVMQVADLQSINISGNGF

SMILES | outcome | AC50
O=C(O)C(F)(F)OC(F)(F)C(F)(F)OC(F)(F)C(=O)O | inactive | –
N#Cc1cc([N+](=O)[O-])ccc1N | inactive | –
COP(=O)(O)OC | inactive | –
CCOS(=O)(=O)OCC | inactive | –
Nc1cc2c3c(c1)C(c1ccccc1)=N[C@@H](NC(=O)c1cccnc1)C(=O)N3CC2 | inactive | –
Oc1ccc(I)cc1 | inactive | –
C/C(=N\NC(=O)Nc1cc(F)cc(F)c1)c1ncccc1C(=O)O | inactive | –
CCOP(=S)(OCC)SCSCC | inactive | –
OCC(F)(F)OC(F)(F)C(F)(F)OC(F)(F)C(F)(F)OC(F)(F)CO | inactive | –
[N-]=[N+]=[N-] | inactive | –
O=S1(=O)OCC2C(CO1)C1(Cl)C(Cl)=C(Cl)C2(Cl)C1(Cl)Cl (configuration not stated) | – | 172 µM (active)
Oc1ccccc1Br | inactive | –
FC(F)(F)C(F)(C(F)(F)F)C(F)(F)C(F)(F)CC1CO1 (configuration not stated) | inactive | –
C=CC(=O)OCC(CC)(COC(=O)C=C)COC(=O)C=C | – | 26.2 µM (active)
CC1(C)CN=C(NN=C(/C=C/c2ccc(C(F)(F)F)cc2)/C=C/c2ccc(C(F)(F)F)cc2)NC1 | – | 16.6 µM (active)
CCOP(=S)(OCC)SCn1nnc2ccccc2c1=O | inactive | –
O=C(O)C=CC(F)(C(F)(F)F)C(F)(F)F | inactive | –
O=C(O)C(F)(OC(F)(F)C(F)(F)C(F)(F)F)C(F)(F)F (configuration not stated) | inactive | –
CC1=C(C(=O)Nc2ccccc2)S(=O)(=O)CCO1 | inactive | –
O=P1(N(CCCl)CCCl)NCCCO1 (configuration not stated) | inactive | –

SMILES | outcome | AC50
OCC1CO1 (configuration not stated) | inactive | –
Nc1ccc(Cl)cc1 | inactive | –
CNC(=O)Oc1ccc(N(C)C)c(C)c1 | inactive | –
Nc1ccc(Sc2ccc(N)cc2)cc1 | inactive | –
c1ccc2c(c1)sc1ccccc12 | inactive | –
CC(O)C#N (configuration not stated) | inactive | –
OCC(F)(F)OC(F)(F)C(F)(F)OC(F)(F)CO | inactive | –
CCCCN(CCCC)N=O | inactive | –
CC(O)C(F)(F)C(F)(F)F (configuration not stated) | inactive | –
CCN(CC)c1ccccc1 | inactive | –
O=C(O)C(F)(F)C(F)(F)C(=O)O | inactive | –
CCCCc1ccccc1 | inactive | –
N#Cc1c(-c2ccc(Cl)cc2)[nH]c(C(F)(F)F)c1Br | inactive | –
O=[N+]([O-])c1ccccc1 | inactive | –
CCOC(=O)c1ccccc1C(=O)OCC | inactive | –
c1nc[nH]n1 | inactive | –
CCC(C)(C)c1ccc(O)cc1 | inactive | –
c1cc2c3c(cccc3c1)CC2 | inactive | –
O=C(O)C(Cl)Cl | inactive | –

Test system: not listed separately
Assay: ATG_SREBP_CIS: Attagene CIS-FACTORIAL HepG2 Assay for human Sterol Regulatory Element Binding (SREBP) (AID 2282962)
Conditions: HepG2 Attagene cis-factorial SREBP reporter, mRNA; actives raise or lower the signal
Procedure, shortened: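 Endogenous factor activity is measured in HepG2 through multiplexed reporter units under cis-element control. Following a 24 h incubation, reporter transcripts are reverse-transcribed, PCR-amplified and sized by capillary electrophoresis; activity is fitted in both directions relative to DMSO.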

SMILES | outcome | AC50
O=C(O)C(F)(F)OC(F)(F)C(F)(F)OC(F)(F)C(=O)O | inactive | –
N#Cc1cc([N+](=O)[O-])ccc1N | inactive | –
COP(=O)(O)OC | inactive | –
CCOS(=O)(=O)OCC | inactive | –
Nc1cc2c3c(c1)C(c1ccccc1)=N[C@@H](NC(=O)c1cccnc1)C(=O)N3CC2 | – | 66.8 µM (active)
Oc1ccc(I)cc1 | inactive | –
C/C(=N\NC(=O)Nc1cc(F)cc(F)c1)c1ncccc1C(=O)O | inactive | –
CCOP(=S)(OCC)SCSCC | inactive | –
OCC(F)(F)OC(F)(F)C(F)(F)OC(F)(F)C(F)(F)OC(F)(F)CO | inactive | –
[N-]=[N+]=[N-] | inactive | –
O=S1(=O)OCC2C(CO1)C1(Cl)C(Cl)=C(Cl)C2(Cl)C1(Cl)Cl (configuration not stated) | – | 100 µM (active)
Oc1ccccc1Br | inactive | –
FC(F)(F)C(F)(C(F)(F)F)C(F)(F)C(F)(F)CC1CO1 (configuration not stated) | inactive | –
C=CC(=O)OCC(CC)(COC(=O)C=C)COC(=O)C=C | – | 27 µM (active)
CC1(C)CN=C(NN=C(/C=C/c2ccc(C(F)(F)F)cc2)/C=C/c2ccc(C(F)(F)F)cc2)NC1 | – | 19.7 µM (active)
CCOP(=S)(OCC)SCn1nnc2ccccc2c1=O | inactive | –
O=C(O)C=CC(F)(C(F)(F)F)C(F)(F)F | inactive | –
O=C(O)C(F)(OC(F)(F)C(F)(F)C(F)(F)F)C(F)(F)F (configuration not stated) | inactive | –
CC1=C(C(=O)Nc2ccccc2)S(=O)(=O)CCO1 | inactive | –
O=P1(N(CCCl)CCCl)NCCCO1 (configuration not stated) | inactive | –

SMILES | outcome | AC50
OCC1CO1 (configuration not stated) | inactive | –
Nc1ccc(Cl)cc1 | inactive | –
CNC(=O)Oc1ccc(N(C)C)c(C)c1 | inactive | –
Nc1ccc(Sc2ccc(N)cc2)cc1 | inactive | –
c1ccc2c(c1)sc1ccccc12 | inactive | –
CC(O)C#N (configuration not stated) | inactive | –
OCC(F)(F)OC(F)(F)C(F)(F)OC(F)(F)CO | inactive | –
CCCCN(CCCC)N=O | inactive | –
CC(O)C(F)(F)C(F)(F)F (configuration not stated) | inactive | –
CCN(CC)c1ccccc1 | inactive | –
O=C(O)C(F)(F)C(F)(F)C(=O)O | inactive | –
CCCCc1ccccc1 | inactive | –
N#Cc1c(-c2ccc(Cl)cc2)[nH]c(C(F)(F)F)c1Br | – | 0.274 µM (active)
O=[N+]([O-])c1ccccc1 | inactive | –
CCOC(=O)c1ccccc1C(=O)OCC | inactive | –
c1nc[nH]n1 | inactive | –
CCC(C)(C)c1ccc(O)cc1 | – | 20 µM (active)
c1cc2c3c(cccc3c1)CC2 | inactive | –
O=C(O)C(Cl)Cl | inactive | –
